Source: publication PMC5540273 (PLoS ONE, 2017)

Test system: T1, p38-gamma
T1 construct: gene MAPK12
Conditions: concentration: 1 μM, replicates: in singlicate; n = 1
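Further: KINOMEscan kinase panel screen.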

Structure (SMILES) | %Inh
CCC(=O)c1c(-c2ccccc2)c2cc(Cl)ccc2c(=O)n1Cc1cc(S(C)(=O)=O)n(CCC(C)(C)O)n1 | 26%
COc1cc2ncn(-c3cc(OCc4ccc(S(C)(=O)=O)cc4)c(C(N)=O)s3)c2cc1OC [GW869979] | 24%
Fc1cccc(CSc2nnc(-c3ccc4c(c3)CCO4)o2)c1 | 21%
Cc1nc(N(C)[C@H]2CN(C(=O)CC#N)CC[C@H]2C)c2cc[nH]c2n1 | 11%
Nc1nc(N)c2nc(-c3ccccc3)[nH]c2n1 [SKF-12778] | 0%
COc1cc2ncn(-c3cc(OCc4ccncc4)c(C(N)=O)s3)c2cc1OC [GSK336313] | 0%
CCC(=O)c1c(-c2ccccc2)c2cc(Cl)ccc2c(=O)n1Cc1cc(S(C)(=O)=O)n(CC(F)F)n1 | 0%
O=C(Nc1n[nH]c2cc(-c3ccccc3F)ccc12)C1CC1 [SB-733371] | 19%
Cc1nnc(-c2ccc3ncn(-c4ccc(S(C)=O)cc4)c3c2)o1 (stereo not drawn) | 0%
Nc1n[nH]c2ncc(-c3ccccc3)cc12 [SB-517081] | 31%
Cc1ccc(Oc2ccc(Nc3ncnc4cc[nH]c34)cc2C)cn1 | 35%
FC(F)(F)c1ccc(-c2ncn(CCCN3CCOCC3)c2-c2ccncc2)cc1 [SB-217780] | 2%
COC(=O)c1c(-c2ccccc2)c2cc(Br)ccc2c(=O)n1Cc1ccc(S(C)(=O)=O)cc1 | 29%
Cl.NS(=O)(=O)c1cccc(Nc2cc(-c3ccc(F)cc3)n[nH]2)c1 [GW824645] | 0%
Cc1nn2c(=O)cc(N3CCOCC3)nc2n1Cc1cccc(Cl)c1Cl [GSK2342769] | 0%
COc1cc(Nc2nccc(N3CCC(NC(=O)C4COc5ccccc5O4)C3)n2)cc(OC)c1OC (stereo not drawn) [GSK1379761] | 39%
COc1ccc(-c2cc3c(C)nc(N)nc3n([C@H]3CC[C@H](OCCO)CC3)c2=O)cn1 | 0%
O=c1cc(N2CCOCC2)nc2n(Cc3ccc(F)c(Cl)c3)ccn12 [GSK2297099] | 0%

Structure (SMILES) | %Inh
COC(=O)c1c(-c2ccccc2)c2cc(C)ccc2c(=O)n1Cc1ccccc1 | 0%
Nc1ncnc2c1ncn2-c1cccc2ccccc12 [SKF-97184] | 0%
CC(C)(C)c1ccc(C(=O)Nc2cn3cc(-c4ccccc4)ccc3n2)cc1 | 8%
CN1C(=O)C(Nc2cc(Cl)c(O)c(Cl)c2)=C(c2ccc(Cl)cc2)C1=O [SB-404321] | 23%
COc1ccc(-n2cnc3c(N)ncnc32)cc1 [SKF-97236] | 12%
COC(=O)c1c(-c2ccccc2)c2cc(Br)ccc2c(=O)n1Cc1ccc(NC(=O)CCC(=O)O)cc1 | 21%
COc1cccc(-n2cnc3c(N)ncnc32)c1 [SKF-97416] | 52%
Cl.c1ccc(Cn2cnc3cc(Nc4ncnc5ccccc45)ccc32)cc1 [GW272142] | 0%
Nc1nccc2scc(-c3ccc4c(c3)CCN4C(=O)Cc3ccccc3)c12 [GSK2576924] | 5%
COc1cc2ncn(-c3cc(OCCCc4ccccc4)c(C(N)=O)s3)c2cc1OC [GSK205189] | 0%
CCC(=O)c1c(-c2ccccc2)c2cc(Cl)ccc2c(=O)n1Cc1ccc(C(=O)O)cc1 | 0%
O=C(Nc1n[nH]c2nc(-c3ccccc3)c(Br)cc12)C1CC1 [SB-708998] | 26%
CN(C)c1cc(-c2ccc3c(N)n[nH]c3c2)nc(N)n1 [GSK2219329] | 0%
CCS(=O)c1ccc(-c2coc3ccc(-c4nnc(C)o4)cc23)cc1 (stereo not drawn) | 0%
O=C(Nc1ccc2c(c1)OCO2)NC1CCN(c2ccnc(NCc3ccc(F)cc3)n2)CC1 [GSK1379859] | 0%
Nc1ncnc2c1ncn2-c1ccc(Cl)cc1 [AH2635] | 0%
Cc1cccc(-c2cc(-c3c[nH]nc3-c3ccccn3)ccn2)c1 [GW679395] | 12%
O=C(Nc1n[nH]c2nc(-c3ccccc3)c(Cl)cc12)C1CC1 [SB-734909] | 27%
